Source: PubChem BioAssay
An excerpt weighted towards active compounds, which were near 4.7% of everything screened.
SUMO HTRF inh – inhibitors of in vitro SUMOylation cascade, primary screen, biochemical, HTRF, uHTS. SUMO-conjugating enzyme UBC9 (Homo sapiens), P63279. HTRF SUMOylation assay, SAE1/SAE2 + UBC9. inhibition, % at 35 µM. 0.36% of 290,000 active. AID 2006, 2009; in the data active = inhibition above about 50%, passing the limit was not always enough
Target sequence (P63279 whole entry, looked up): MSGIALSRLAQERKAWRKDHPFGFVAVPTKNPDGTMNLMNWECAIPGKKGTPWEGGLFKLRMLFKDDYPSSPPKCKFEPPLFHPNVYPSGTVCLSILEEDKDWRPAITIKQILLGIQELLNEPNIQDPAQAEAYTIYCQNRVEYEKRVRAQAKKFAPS
eIF4H FP inh – human eIF4H binding inhibitors, primary screen, translation initiation inhibitor project, biochemical, uHTS, fluorescence polarization | Eukaryotic translation initiation factor 4H (Homo sapiens), Q15056 | eIF4H fluorescence polarization binding assay | inhibition, % at 35 µM | 0.94% of 290,000 active;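 note: calls also rest on retests at 20 µM and on dose response follow-up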
ALR inh – inhibitors of human ALR sulfhydryl oxidase, primary screen, biochemical, H2O2 detection, HRP-luminol luminescence, single point. FAD-linked sulfhydryl oxidase ALR (Homo sapiens), P55789. AID 485317, 2010. purified ALR, DTT oxidation. 3.8% of 290,000 active. inhibition, % (test concentration not listed);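 active = mean replicate inhibition above about 79%, with every replicate also reaching it, limit read from the data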
Efflux pump mplx – inhibitors of Candida efflux pumps in yeast, primary screen, S. cerevisiae, Nile Red, multiplex; S. cerevisiae Candida pump triplex; inhibition, % at 10 µM; 0.44% of 330,000 active;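 active = plate passing quality check with inhibition over a set limit, or well fluorescence over plate mean plus 4 SD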;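 note: Nile Red retained in pooled yeast measured as flow cytometry median fluorescence; 0% = buffer negative control and 100% = Enniatin B positive control; higher means more Nile Red kept so more efflux inhibition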
PABP FP inh – PABP poly(A) RNA binding inhibitors, primary screen, biochemical, fluorescence polarization, uHTS; Polyadenylate-binding protein 1 (Homo sapiens), P11940; inhibition, % at 35 µM; 1% of 290,000 active; AID 2014, 2009;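 note: calls also rest on retests at 20 µM and on dose response follow-up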
PABP1 MLLE inh – inhibitors of PABP1 MLLE–PAM2 peptide binding, primary screen, biochemical, fluorescence polarization, FITC-PAM2, GST-MLLE; Polyadenylate-binding protein 1 (Homo sapiens), P11940; inhibition, % at 20 µM; 0.36% of 360,000 active; in the data active = inhibition above about 35%, passing the limit was not always enough;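 note: plate controls were DMSO wells with GST-MLLE for no effect and wells lacking GST-MLLE protein for full effect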
* hit, by the source's call; . = not tested or not shown. Unless noted, the rule behind the calls is not given here.

SMILES	SUMO HTRF inh	eIF4H FP inh	ALR inh	Efflux pump mplx	PABP FP inh	PABP1 MLLE inh
Cc1c(O)ccc2c(CN(C)Cc3ccccc3)cc(=O)oc12	16.8	-0.4	85.8*	-0.1	6.3	0.4
CCOc1ccc(NC(=O)CNc2cccc(S(=O)(=O)N3CCCCCC3)c2)cc1OCC	.	.	-12.8	-0.1	.	11.5
CCOC(=O)C1(Cc2ccccc2C(F)(F)F)CCN(C(=O)c2cc(C(C)=O)n[nH]2)CC1	-7.2	-1.1	-14.0	0.0	3.3	-5.1
C[N+]1(CCCCSc2ccc(O)cc2)CCCCC1	-2.7	3.4	99.1*	1.0	5.7	-158.9
Cc1ccc(SCC(=O)OCc2csc(CC(=O)Nc3ccccc3C)n2)cc1C	.	.	98.9*	0.3	.	-21.2
COc1cc(C2C(C#N)=C(N)Oc3cc(C)oc(=O)c32)cc2c1OCO2 (configuration not stated)	26.9	68.9*	-8.8	0.0	49.5*	-21.4
Cc1ccc(NC(=O)C2CCN(S(=O)(=O)c3ccc(F)cc3)CC2)cc1	-3.9	-2.7	-20.9	0.1	0.0	-5.4
CN1CCN(/N=C/c2ccc(N(c3ccccc3)c3ccccc3)cc2)CC1	-7.6	-10.7	95.7*	0.1	-4.0	25.4
Cc1ccccc1NC(=O)Cc1nc(CCl)cs1	-4.3	3.7	91.8*	1.5	1.7	17.9
CCc1cccc(C)c1NC(=S)N(CCCN1CCOCC1)Cc1cccnc1	0.1	2.7	.	0.0	-6.9	0.5
CN(CC(=O)N1CCN(Cc2ccccc2)CC1)S(=O)(=O)c1cccc2nsnc12	9.0	-1.4	.	-0.1	6.7	8.7
O=C(NC1CCCCCC1)C(=S)NCCc1ccccc1	-8.5	-9.4	-1.5	-0.1	-5.1	44.0*
Cc1oc(-c2ccc(Cl)cc2)nc1CS(=O)CC(=O)NC1CCCCCC1 (configuration not stated)	4.8	9.6	-7.7	0.1	10.6	3.1
Oc1cccc(Nc2nc(-c3ccccc3Cl)nc3ccccc23)c1	1.8	-4.4	87.9*	-0.1	-0.3	-16.1
CCC(C)NC(=O)c1ccc(CSCc2ccccc2Cl)o1 (configuration not stated)	16.9	-1.7	36.4	0.1	0.8	16.1
COc1ccc(OCc2n[nH]c(=S)n2Cc2ccco2)cc1	6.9	12.4	36.0	0.0	-5.5	-1.8
Cc1cccc(C(=O)NC(=S)NNC(=O)c2ccccc2Cl)c1	1.7	7.4	98.4*	-0.6	3.6	24.3
Cc1ccc2nc(-c3cccnc3)c(NC3CCCCC3)n2c1	-8.8	17.4	9.2	-3.3	0.7	46.1*
C=CC[C@H](CC(=O)NCCO)C(=O)N[C@@H](COC(=O)[C@@H](CC=C)CC(=O)OC(C)(C)C)Cc1c[nH]c2ccccc12	.	.	6.0	0.5	.	-16.5
Cc1ccc(-c2nc(CS(=O)CC(=O)NCc3ccccc3)c(C)o2)cc1 (configuration not stated)	-7.2	2.7	98.1*	-0.1	-2.7	7.5
O=C(CSc1ccccc1)Nc1ccccc1C(=O)N1CCCC1	24.1	-1.6	-0.9	0.1	5.3	10.0
CC(C)(C)c1ccc(Oc2ccc(NC(=O)c3ccccc3C(=O)O)cn2)cc1	11.4	27.7	92.6*	-0.1	-1.8	15.8
CCN(CC(=O)Nc1ccccc1C(F)(F)F)C(=O)c1ccc(NC(=O)c2cccs2)cc1	.	.	.	.	.	0.3
O=C1c2ccccc2C2N1CCCN2C(=O)c1sc2ccccc2c1Cl (configuration not stated)	.	.	.	.	.	-9.7
Cc1nc(SCC(=O)Nc2nccs2)c(C#N)c(C)c1C	.	.	-6.1	0.2	.	-0.6
SMILES	SUMO HTRF inh	eIF4H FP inh	ALR inh	Efflux pump mplx	PABP FP inh	PABP1 MLLE inh
O=C(NC(=S)Nc1ccc(Cl)c(C(=O)O)c1)c1ccc(OCc2ccccc2)cc1	25.5	-4.7	60.6	0.0	-4.5	23.8
COc1nc(=O)n(C2C=CC(=O)O2)cc1F (configuration not stated)	.	.	.	.	.	8.4
O=C(OCC(=O)N1CCN(c2ccccc2)CC1)c1ccc2ccccc2n1	-8.7	-7.2	97.4*	0.0	8.2	-60.4
O=C(NCc1cccnc1)C(=O)NCC(c1ccco1)N1CCN(c2ccc(F)cc2)CC1 (configuration not stated)	-1.7	-4.4	85.8*	-0.2	-7.7	-4.8
CCCN1CCN(C(=O)c2ccc3[nH]c(C)c(C)c3c2)CC1	.	.	.	.	.	-1.1
N#CNC(=Nc1ccccc1F)SCc1ccc(C(=O)O)cc1	21.1	8.2	98.6*	-0.1	8.1	10.4
CC(=O)NNC(=S)NC(=O)c1ccc(C)cc1	2.9	9.9	.	-0.1	-1.0	11.8
COc1ccc(CNC(=O)c2cccc(NC(=O)CC3SC(N4CCCCC4)=NC3=O)c2)cc1 (configuration not stated)	.	.	-11.9	-0.1	.	-11.9
Cc1ccc(Nc2nc(/N=C/N(C)C)n[nH]2)cc1C	4.8	-8.5	97.6*	0.0	-6.3	-11.6
CC1(C(=O)NCc2cccc3ccccc23)CCN1Cc1ccc(OC(F)(F)F)cc1 (configuration not stated)	.	.	.	.	.	-0.4
O=C(CSc1nc2ccccc2s1)NCc1cc([N+](=O)[O-])ccc1O	.	.	98.9*	0.0	.	8.2
O=C(NCC1CCCO1)C(=O)NCC(c1ccco1)N1CCN(c2ccccc2)CC1 (configuration not stated)	-12.5	-1.6	98.0*	-0.2	2.9	7.8
O=C(COC(=O)Cc1ccc(Br)cc1)Nc1ccc(Cl)cn1	.	.	-12.3	0.0	.	6.5
COc1cc(/C=C2\N=C3CCCCCN3C2=O)ccc1O	-13.8	100.3	99.2*	0.0	95.9	-92.1
O=C(CSc1n[nH]c(-c2ccccc2Br)n1)NC(=O)NCc1ccco1	-1.9	2.0	1.0	-0.1	7.3	-7.3
COc1ccc(-c2nc(CSCC(=O)N3CCN(C(=O)c4ccco4)CC3)c(C)o2)cc1OC	14.0	-7.1	98.9*	-0.2	-2.8	17.8
